# High-throughput results as filed in PubChem.
# TWEAK Fn14 block = blocks TWEAK-Fn14 interaction in a reporter cell assay | TWEAK-stimulated Fn14 reporter cells, luciferase luminescence, 8 h | inhibition, % at 10 µM | actives 2% (n = 360,000); in the data active = inhibition above about 50%
# CF NFkB inh = inhibitors of cystic fibrosis induced NF-kB; KKLEB NF-kB-GFP reporter, PAF-induced, GFP fluorescence overnight; actives 0.86% (n = 360,000); AID 588850; inhibition, % at 5 µM;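 active = at least 50% inhibition at 5 µM, scaled per plate between neutral and stimulator controls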;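 also: PAF is a Pseudomonas aeruginosa culture filtrate used as stimulus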
# EWS-Fli block = blocks EWS/Fli oncoprotein-driven transcription | inhibition, % at 12.6 µM | A673 NR0B1-luciferase reporter, viability-normalised | actives 0.67% (n = 350,000) | AID 651661;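 active = mean inhibition of at least 50% after viability correction, with every replicate also passing that limit; inconclusive = mean reaches 50% but only one of two replicates passes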;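 also: firefly luciferase signal divided by Alamar Blue viability fluorescence both relative to DMSO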
# LGR2 inh = inhibitors of bursicon-induced Drosophila LGR2 receptor cAMP signaling | AID 720647 | HEK293 LGR2, CRE-luciferase, bursicon-stimulated, 4 h | inhibition, % at 9.99 µM | actives 0.35% (n = 380,000);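 active = drop in luminescence signal, shown as inhibition above about 50% in the replicate tests, limit read from the data, passing the limit was not always enough; inconclusive = probably only some replicates passing the limit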;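 also: agonist challenge used bursicon conditioned medium at about half maximal strength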
# KKLEB cytotox = counter-screen for CF NF-kB inhibitors: cytotoxicity; KKLEB CF airway cells viability, ATPlite luminescence, overnight; stronger effect = lower value; cells stimulated with P. aeruginosa culture filtrate; activity change (cytotoxicity), % at 5 µM; actives 0.36% (n = 360,000);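 active = corrected activity change at or below -50% at 5 µM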
# TROY signal inh = inhibitors of TROY-dependent NF-kB signaling; actives 0.98% (n = 360,000); Q293 LMP1-TROYcd NF-kB luciferase reporter, 4 h; AID 1347056; inhibition, % at 10 µM;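 active = compounds whose plate-normalised and pattern-corrected inhibition of the luciferase reporter signal at the single screening dose is 50% or more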
# Hits are given with their value; 0 = inactive; ? = inconclusive; - = no result given. The list is not random: actives were taken first. Their share in the collection is about 2.6%.
SMILES,TWEAK Fn14 block,CF NFkB inh,EWS-Fli block,LGR2 inh,KKLEB cytotox,TROY signal inh
Nc1nnc(CSCc2ccc(Cl)cc2)s1,0,0,-,0,0,0
Cc1nc2[nH]c(=S)[nH]c2cc1Br,0,0,-,-,0,0
C[C@H](CO)N1C[C@H](C)[C@H](CN(C)Cc2ccc(C(=O)O)cc2)OCCCC[C@H](C)Oc2ccc(NC(=O)Nc3ccc(F)cc3)cc2C1=O,-,-,0,0,-,-
Cc1cc(N2CCN(C)CC2)ccc1NC(=O)c1ccc(-c2ccc(Cl)cc2)o1,94.2,0,0,0,0,79.7
O=C(C(=O)N(Cc1ccccc1)Cc1ccccc1)c1c(-c2ccccc2)[nH]c2ccccc12,51.6,94.5,0,0,-81.4,0
C[C@@H]1CN([C@H](C)CO)C(=O)c2ccccc2-c2ccccc2CO[C@H]1CN(C)C(=O)Nc1ccnc(N2CCOCC2)c1,-,-,0,0,-,-
CC(C)Nc1nc(N)c(C(=O)C23CC4CC(CC(C4)C2)C3)s1,0,0,0,0,0,0
CCS(=O)(=O)Nc1ccc2c(c1)C(=O)N(C)[C@@H]1CC[C@@H](CC(=O)NCCCN3CCOCC3)O[C@H]1CO2,-,-,0,0,-,-
C[C@H](CO)N1C[C@H](C)[C@H](CN(C)C(=O)Cc2ccccc2)OCCCC[C@H](C)Oc2ccc(NS(=O)(=O)c3ccccc3)cc2C1=O,-,-,60,0,-,-
COc1ccc(Nc2nc(N)c(C(=O)c3ccc(F)cc3)s2)cc1,0,0,0,0,0,0
CCCCCc1c(-c2ccccc2OC)ncn1CCc1ccccc1OC,52,-,0,?,-,56
CCn1c(SCC(=O)Nc2nc(-c3ccccc3)cs2)nnc1-c1ccccc1,53.6,0,-,-,0,0
CN1CCN(CC(=O)Nc2nc(-c3ccccc3)cs2)CC1,0,0,-,0,0,0
Cc1cc(S(=O)(=O)NCc2ccccc2)ccc1OCC(=O)Nc1cccc([N+](=O)[O-])c1,52,0,0,0,0,0
COc1ccc(OC)c(/C=C/C(=O)N2CCCc3ccccc32)c1,0,0,0,0,0,0
COc1cccc2cc(C(=O)Nc3cccc(C)n3)c(=O)oc12,57,0,-,-,0,0
N=c1c(C(=O)NCCc2ccccc2)cc2c(=O)n3ccccc3nc2n1Cc1ccco1,75,0,0,0,0,0
C[C@@H]1CN([C@H](C)CO)C(=O)Cc2cc(NC(=O)Cc3cn(C)c4ccccc34)ccc2O[C@@H]1CN(C)Cc1ccc(-c2ccccc2)cc1,-,-,0,0,-,-
CC(=O)c1ccc(N2CCC(c3cc(-c4ccc(Cl)cc4)n[nH]3)CC2)c([N+](=O)[O-])c1,62.0,0,-,-,0,0
CCC(=O)N(C)C[C@@H]1Oc2cc(C#CC3(O)CCCC3)ccc2S(=O)(=O)N([C@@H](C)CO)C[C@H]1C,-,-,0,0,-,-
Nc1ncnc2c1C(c1ccccc1)c1c(ccc3ccccc13)O2 (stereo not given),0,0,0,0,0,57
CCOC(=O)N1CCN(C(=O)CSCC(=O)Nc2nc(-c3ccccc3)cs2)CC1,0,0,-,0,0,0
CC(C)(C)c1cc(=O)[nH]c(SCc2ccccc2)n1,0,0,0,0,0,0
COc1ccc(NC(=O)C[C@H]2CC[C@H]3[C@@H](COc4ccc(NC(=O)C5CC5)cc4C(=O)N3C)O2)cc1,-,-,0,0,-,-
CN(C(=O)CN1C(=O)c2ccccc2S1(=O)=O)C1CCCCC1,70,0,0,0,0,75
SMILES,TWEAK Fn14 block,CF NFkB inh,EWS-Fli block,LGR2 inh,KKLEB cytotox,TROY signal inh
Cc1noc(C)c1NC(=O)NCC[C@@H]1CC[C@H](NC(=O)Nc2cccc(F)c2)[C@@H](CO)O1,-,-,0,0,-,-
CC=Cc1ccc2n(c1=O)C[C@@H]1[C@@H](CO)[C@H](C(=O)NCCCN(C)C)[C@H]2N1C(=O)c1ccccc1 (mixture of isomers),-,-,0,0,-,-
O=C(c1cnn2c(C(F)(F)F)cc(-c3ccccc3)nc12)N1CCCc2ccccc21,0,0,0,0,0,0
Cc1nn(CCC#N)c2nc(-c3ccccc3)cc(C(F)(F)F)c12,0,0,-,-,0,51.7
CCCCOc1ccc(-c2cc(C(=O)NNC(=S)NCC)c3ccccc3n2)cc1,0,67,?,-,-89,0
N#C/C(=C\C=C\c1ccccc1[N+](=O)[O-])c1nc(-c2ccc3c(c2)OCO3)cs1,0,0,-,0,-54.5,0
COc1ccc(S(=O)(=O)N(Cc2ccccc2)c2ccccc2C(=O)N2CCOCC2)cc1,94,0,0,0,0,0
C[C@@H]1CN([C@H](C)CO)C(=O)c2cc(NC(=O)Nc3ccc(F)cc3)ccc2O[C@@H]1CN(C)Cc1ccc(-c2ccccc2)cc1,-,-,64,0,-,-
COc1ccc(OC)c(NC(=O)c2ccc(OCC(=O)N3CCOCC3)c(OC)c2)c1,0,0,0,0,0,0
Cc1ccc(S(=O)(=O)N2c3cc(C)ccc3OCC2C(C)(C)C)cc1 (stereo not given),0,0,-,-,0,0
O=C(COC(=O)c1cccs1)c1ccc2ccccc2c1,0,0,-,-,0,0
O=C(C[C@H]1CC[C@@H](NC(=O)C2CCOCC2)[C@H](CO)O1)Nc1ccc(-c2ccccc2)cc1,-,-,0,0,-,-
Cc1cc(C(=O)COC(=O)c2n[nH]c3ccccc23)c(C)n1CC1CCCO1 (stereo not given),82,0,-,?,0,60
C[C@@H]1CCCCO[C@H](CN(C)C(=O)Nc2ccc(F)cc2)[C@H](C)CN([C@@H](C)CO)C(=O)c2cc(NS(=O)(=O)c3ccc(F)cc3)ccc2O1,-,-,0,0,-,-
N=c1c(C(=O)NC2CCCCC2)cc2c(=O)n3ccccc3nc2n1Cc1ccccc1,0,0,-,0,0,0
CC1=NOC(=O)/C1=C\c1ccc(-c2cc(Cl)ccc2Cl)o1,101,66,-,-,0,0
Cc1cc(C(=O)COC(=O)c2ccccc2O)c(C)n1CC1CCCO1 (stereo not given),106,0,84,100,0,90
Cc1ccc(S(=O)(=O)N2CC[C@@H]3[C@@H](CO)N(C)c4ccc(C#Cc5cccnc5)cc4[C@@H]32)cc1,-,-,0,0,-,-
Clc1ccccc1CN(Cc1ccccc1)c1ncnc2nc[nH]c12,0,0,-,-,0,0
C[C@@H]1CN([C@@H](C)CO)S(=O)(=O)c2ccc(Br)cc2O[C@@H]1CN(C)CC1CC1,-,-,0,0,-,-
CCC(=O)N1CCN(c2ccc(NC(=S)NC(=O)c3cc4ccccc4o3)cc2)CC1,0,0,-,0,0,61
OC(c1cc(-c2ccc(C(F)(F)F)cc2)nc(C(F)(F)F)c1)C1CCCCN1 (stereo not given),0,68,0,0,-70,0
COc1ccc(C2C(C(=O)c3ccccc3)=C(C)Nc3nc4ccccc4n32)c(OC)c1 (stereo not given),76,0,0,-,0,53
C[C@@H]1CCCCO[C@H](CN(C)C(=O)c2ccncc2)[C@H](C)CN([C@H](C)CO)C(=O)c2cc(NS(=O)(=O)c3ccc(Cl)cc3)ccc2O1,-,-,0,0,-,-
CC(=O)N(C)C[C@H]1Oc2ncc(C#CCc3ccccc3)cc2C(=O)N([C@@H](C)CO)C[C@@H]1C,-,-,0,0,-,-
Cc1ccc(NC(=O)c2cc(S(=O)(=O)NCCC3=CCCCC3)ccc2F)cc1,57.4,0,0,0,0,0
